Measurements from PubChem BioAssay (NCATS).
Results filed as inconclusive are left out. Unmarked numbers belong to inactive results. Calls of active or inactive are those of the source. The call rests on the fitted dose curve; in most records, active means well fitted inhibition curve with a large enough effect; inconclusive means small, poorly fitted or top-dose-only effect; inactive means no such curve, though single readings can be large or run the other way.

Assay: qHTS assay for measurement of the activity of small molecule inhibitors on Zika virus induced Caspase-3 activity in human iPSC derived neural progenitor cells (hNPCs) (AID 1224857); further: nearly all actives have a fitted effect of over 65% in size
Conditions: hNPCs ZIKV-induced caspase-3/7, Caspase-Glo luminescence, 6 h; series mostly up to 45.7 µM; activity change, negative = inhibition: at the top concentration
Description: National Center for Advancing Translational Sciences [NCATS]
Johns Hopkins University School of Medicine
Increase in the Caspase-3 activity indicates an activation of apoptosis cell death pathway caused by Zika virus infection in certain types of neuronal cells including human neural progenitor cells (hNPCs), astrocytes, and astrocytoma cell line (SNB-19). This cell-based caspase-3 activity assay measures the increased caspase-3 activity in the human iPSC derived neural progenitor cells (hNPCs) after a 6-hour Zika virus infection with a luminescence readout. A decrease in the luminescence signal in this assay by small molecule treatment indicates an inhibitory effect of that small molecule on the Zika virus induced caspase-3 activity that may correlate with its effect on reduction of Zika virus caused cell death.
The medium for hNPCs consists of DMEM/F12, N2 supplement (ThermoFisher, Cat.# 17502048), NEAA (ThermoFisher, Cat. # 11140050), 2 ug/ml heparin, 2 uM cyclopamine, and B27 (ThermoFisher, Cat. # 17504044). A Caspase-Glo 3/7 assay kit (catalog number G8092; Promega, Madison, WI) was used to detect caspase-3 activity induced by Zika virus infection in human cells. The reagent mixture was reconstituted as described in the protocol from the manufacturer. Polystyrene tissue culture treated and PDL coated white plates were obtained from Greiner Bio-One (Monroe, NC). Cells were seeded in 384- or 1536-well assay plates and cultured at 37 C with 5% CO2 for 16 to 20 hours. The typical cell seeding density in the 1536-well plate assay is 350 cells/well in 3 ul medium for hNPCs in tissue culture treated plates. Compounds were added to cells and incubated for one hour before addition of ZIKV solution to cells (2 FFU/cell). After incubation at 37 C with 5% CO2 for 6 hours, the reagent mixture of Caspase-Glo 3/7 assay kit was added to each well, followed by incubation at room temperature for 30 minutes. The luminescence intensity of the assay plates was measured using a ViewLux plate reader (PerkinElmer). Data were normalized by using the cell-containing wells without ZIKV as a negative control (0% induction of caspase 3/7 activity) and wells containing ZIKV infected cells (Caspase-3 activity induced) as a positive control (100% induction of caspase 3 activity). The percentage inhibitions of the increased Caspase-3 activity by small molecule inhibitors were then calculated.
Potency means the concentration at half of the fitted maximal effect.

| SMILES | activity change, negative = inhibition | Potency |
| --- | --- | --- |
| CCCCCCCCCCCC[N+](C)(C)Cc1ccccc1 | 53% |  |
| COC(=O)CCCCC(CCSS/C(CCO)=C(\C)N(C=O)Cc1cnc(C)nc1N)SC(C)=O (stereo not given) | 32.5% |  |
| CCN(CC)CC(=O)Nc1c(C)cccc1C(=O)OC | 37.9% |  |
| Cc1ccc(C(=O)Oc2ccc(C(O)CNC(C)(C)C)cc2OC(=O)c2ccc(C)cc2)cc1 (stereo not given) | -8.11% |  |
| CC(=O)N(CC(=O)N(C)C)c1ccccc1 | -7.08% |  |
| OCc1c[nH]c2ccccc12 | -11.2% [at 92.8 µM] |  |
| COC(=O)c1cc(Cl)c(NC(C)=O)cc1OC | -0.281% |  |
| CC(C)(C)c1ccc(O)c(O)c1 |  | 35.5 µM (active) |
| CCCC(=O)Nc1ccc(O)c(C(C)=O)c1 | 5.67% |  |
| Cc1ncc([N+](=O)[O-])n1C | 1.56% |  |
| Nc1ccc2c(c1)CN1C(=O)c3ccccc3C1=N2 | -171% [at 20.5 µM] |  |
| CCOC(=O)OCC/C(SC(=O)OCC)=C(\C)N(C=O)Cc1cnc(C)nc1N | 2.13% |  |
| Nc1nnnn1-c1ccccc1 | -5.09% |  |
| Cc1cc(CCCOc2c(C)cc(-c3noc(C(F)(F)F)n3)cc2C)on1 | 4.01% |  |
| CCCCCOc1ccccc1/C(=C\SC)n1ccnc1 | 8.37% |  |
| CC(C)C(=O)Nc1cccc(C(F)(F)F)c1 | -4.41% |  |
| CC(C)(C)C1CCC(CC2=C(O)c3ccccc3C(=O)C2=O)CC1 (stereo not given) | 9.48% |  |
| COCCc1ccc(OCC2CO2)cc1 (stereo not given) | -14.3% |  |
| Clc1ccc2c(c1)Nc1ccccc1S2 | -3% |  |
| Cc1c(C)c2c(c(C)c1OC(=O)CCC(=O)OCCO)CC[C@@](C)(CCC[C@H](C)CCC[C@H](C)CCCC(C)C)O2 | 13.5% |  |

| SMILES | activity change, negative = inhibition | Potency |
| --- | --- | --- |
| Cc1cnc(NS(=O)(=O)c2ccc(N)cc2)nc1 | -22.3% |  |
| CN1CCN(N)CC1 | 2.43% |  |
| COC(=O)c1cc(Cl)ccc1OC | -4.52% |  |
| CSCC[C@H](NC(=O)[C@H](Cc1c[nH]c2ccccc12)NC(=O)CCNC(=O)OC(C)(C)C)C(=O)N[C@@H](CC(=O)O)C(=O)N[C@@H](Cc1ccccc1)C(N)=O | -9.94% |  |
| CCOc1ccccc1OCC1CNCCO1 (stereo not given) | 0.981% |  |
| CCOC(=O)C(=O)CCCCCCl | 1.13% |  |
| CO/N=C(\C(=O)O)c1csc(NC(=O)CCl)n1 | 3.42% |  |
| CC(C)(C)C(=O)OCOC(=O)C1N2C(=O)CC2S(=O)(=O)C1(C)C (stereo not given) | 6.48% |  |
| O=C(O)Cc1ccc(OCCNC[C@H](O)c2ccccc2)cc1 | -4.71% |  |
| CC(C)(c1ccc(O)cc1)c1ccc(O)cc1 | -3.6% [at 92.8 µM] |  |
| CC(NC(CCc1ccccc1)C(=O)O)C(=O)N1C(=O)N(C)CC1C(=O)O (stereo not given) | 29.3% |  |
| O=C(CS(=O)Cc1ccco1)NC/C=C\COc1cc(CN2CCCCC2)ccn1 (stereo not given) | -2.1% |  |
| C[N+](C)(C)CCO | -2.5% |  |
| N#C/C(=C1/SC[C@@H](c2ccc(Cl)cc2Cl)S1)n1ccnc1 | 33.6% |  |
| C=CCOc1cc(Cl)ccc1C(=O)NCCN(CC)CC | 1.9% |  |
| OCc1cccnc1 | 19.1% |  |
| Cc1ccc2ccc(Cl)cc2n1 | -1.1% |  |
| CC(=O)N1CCN(c2ccc(O)cc2)CC1 | 5.97% |  |
| CN1CCC(Nc2ncc3ncnc(Nc4ccc(F)c(Cl)c4)c3n2)CC1 | 13.8% |  |
| CC(CC(C#N)(c1ccccc1)C(C)C)N(C)C (stereo not given) | 17.5% |  |
